Target: PITX2 (Homo sapiens, UniProt Q99697 72-157)
Assay: PBM; 200 nM protein, PBS
Details: dsDNA, one strand shown

Sequence	binding signal
CTAGCGAG	8.11 upbm affinity estimate (log intensity, higher = more binding, comparable within an allelic series)
GCAGTCGC	7.82 upbm affinity estimate (log intensity, higher = more binding, comparable within an allelic series)
ACTGTCAG	7.86 upbm affinity estimate (log intensity, higher = more binding, comparable within an allelic series)
GCTCCACC	7.66 upbm affinity estimate (log intensity, higher = more binding, comparable within an allelic series)
AAGATAAT	10.6 upbm affinity estimate (log intensity, higher = more binding, comparable within an allelic series)
ACGATGCC	7.9 upbm affinity estimate (log intensity, higher = more binding, comparable within an allelic series)
CACTCGCA	8.08 upbm affinity estimate (log intensity, higher = more binding, comparable within an allelic series)
ATTCAAAT	9.75 upbm affinity estimate (log intensity, higher = more binding, comparable within an allelic series)
GCGTACCC	8.02 upbm affinity estimate (log intensity, higher = more binding, comparable within an allelic series)
GCACGCCA	7.9 upbm affinity estimate (log intensity, higher = more binding, comparable within an allelic series)
CGGGCACA	8 upbm affinity estimate (log intensity, higher = more binding, comparable within an allelic series)
CGGTGATA	9.92 upbm affinity estimate (log intensity, higher = more binding, comparable within an allelic series)
AGCGTGGG	8.14 upbm affinity estimate (log intensity, higher = more binding, comparable within an allelic series)
TAGATTAA	12.4 upbm affinity estimate (log intensity, higher = more binding, comparable within an allelic series)
GATGATAA	9.84 upbm affinity estimate (log intensity, higher = more binding, comparable within an allelic series)
GGTCTTTA	9.73 upbm affinity estimate (log intensity, higher = more binding, comparable within an allelic series)
GTGCCAGA	8.11 upbm affinity estimate (log intensity, higher = more binding, comparable within an allelic series)
ATATAAAG	9.37 upbm affinity estimate (log intensity, higher = more binding, comparable within an allelic series)
AGATCCGG	9.62 upbm affinity estimate (log intensity, higher = more binding, comparable within an allelic series)
AGTGCCTC	7.74 upbm affinity estimate (log intensity, higher = more binding, comparable within an allelic series)

Sequence	binding signal
CCTCAACG	7.97 upbm affinity estimate (log intensity, higher = more binding, comparable within an allelic series)
CCGAGCAG	8.01 upbm affinity estimate (log intensity, higher = more binding, comparable within an allelic series)
ACGTCTCC	7.95 upbm affinity estimate (log intensity, higher = more binding, comparable within an allelic series)
ACGTTCTG	8.19 upbm affinity estimate (log intensity, higher = more binding, comparable within an allelic series)
ATTACAGA	9.82 upbm affinity estimate (log intensity, higher = more binding, comparable within an allelic series)
ACAGATCT	9.05 upbm affinity estimate (log intensity, higher = more binding, comparable within an allelic series)
ACACCAGC	8.12 upbm affinity estimate (log intensity, higher = more binding, comparable within an allelic series)
AGGCGTCC	7.84 upbm affinity estimate (log intensity, higher = more binding, comparable within an allelic series)
ACTTGATC	10.2 upbm affinity estimate (log intensity, higher = more binding, comparable within an allelic series)
GATGAGCC	9.56 upbm affinity estimate (log intensity, higher = more binding, comparable within an allelic series)
ACCATCGT	7.89 upbm affinity estimate (log intensity, higher = more binding, comparable within an allelic series)
AAGCTGAA	9.66 upbm affinity estimate (log intensity, higher = more binding, comparable within an allelic series)
GGCTTAAA	12.3 upbm affinity estimate (log intensity, higher = more binding, comparable within an allelic series)
CCTACGTC	7.98 upbm affinity estimate (log intensity, higher = more binding, comparable within an allelic series)
GCCTCACC	8.04 upbm affinity estimate (log intensity, higher = more binding, comparable within an allelic series)
ACAATCCC	10.3 upbm affinity estimate (log intensity, higher = more binding, comparable within an allelic series)
GGAATAAA	9.51 upbm affinity estimate (log intensity, higher = more binding, comparable within an allelic series)
CGCCTGTC	8.14 upbm affinity estimate (log intensity, higher = more binding, comparable within an allelic series)
CCTACCAG	8.01 upbm affinity estimate (log intensity, higher = more binding, comparable within an allelic series)
GGATTTAA	12.5 upbm affinity estimate (log intensity, higher = more binding, comparable within an allelic series)

— PMC11006913
